From publication PMC4878873 come the findings set out here.

The target in the assay is COP9 signalosome complex subunit 4 (UniProt Q9BT78). Nature of the assay: cross-link between two proteins; cross-linking mass spectrometry.

Chain of E3 ubiquitin-protein ligase RBX1, P62877 (P62877 whole entry): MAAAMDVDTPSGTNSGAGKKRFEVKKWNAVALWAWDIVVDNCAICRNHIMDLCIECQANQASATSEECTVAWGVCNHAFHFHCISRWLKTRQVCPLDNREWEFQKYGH

“E3 ubiquitin-protein ligase RBX1, P62877”: the “listed as a hit” value is recorded as “yes”.
